# Compound activity: PubChem BioAssay, National Center for Advancing Translational Sciences (NCATS)
# NS1 function inh: qHTS Assay for Inhibitors of Influenza NS1 Protein Function; 270,000 compounds, 0.4% hits; Potency, µM (series often up to 46.1 µM); also: actives are rising curves; nearly all actives have a fitted effect of over 50% in size
#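 Recovery from NS1-induced slow growth read by OD600 in budding yeast switched to galactose assay medium (pH 6.0, -URA) at 1:100 dilution. Compound 23 nl per well; the matching strain lacking NS1 serves as control.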
# SARS PLpro yeast: qHTS of Yeast-based Assay for SARS-CoV PLP; S. cerevisiae expressing SARS-CoV PLpro, growth rescue; Potency, µM (titrated, usually from 32.9 µM), actives largely listed as activators; 330,000 compounds, 0.19% hits; AID 485353, 2010; also: nearly all actives have a fitted effect of over 55% in size
# Shiga inhibitor: A qHTS for Small Molecule Inhibitors of Shiga Toxin | Vero cells, Shiga toxin protein synthesis inhibition reporter | inhibition, % at 38.7 µM | 290,000 compounds, 9.2% hits | AID 2315, 2010; in the data active = inhibition mostly above about 28%, no sharp cut-off; inactive = mostly below about 43%
# Pf growth 48h: Primary qHTS for delayed death inhibitors of the malarial parasite plastid, 48 hour incubation | P. falciparum luciferase growth in erythrocytes, 48 h | Potency, µM (doses to about 28.7 µM), hits mostly inhibitors | 310,000 compounds, 5.9% hits | AID 504832, 2011; active = well fitted inhibition curve with a large enough effect; inconclusive = small, poorly fitted or top-dose-only effect, or another doubt; inactive = no such curve, though single readings can be large or run the other way
#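 Parasite viability was followed by luminescence of a genomically integrated firefly luciferase. Cultures held 0.1% parasitemia at 2% hematocrit (final), incubated under 5% CO2 at 37 C.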
# Pf growth 96h: Primary qHTS for delayed death inhibitors of the malarial parasite plastid, 96 hour incubation | P. falciparum luciferase reporter growth, 96 h | Potency, µM (series often up to 28.7 µM), actives largely listed as inhibitors | 320,000 compounds, 6.9% hits | AID 504834, 2011; active = well fitted inhibition curve with a large enough effect; inconclusive = small, poorly fitted or top-dose-only effect, or another doubt; inactive = no such curve, though single readings can be large or run the other way
#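 Compounds incubated with erythrocytes infected by luciferase-expressing P. falciparum (2% hematocrit, 0.05% parasitemia final) for 96 hours, 37 C in 5% CO2. Growth inhibition scored as decreased luciferase luminescence.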
# CHX counter: Cycloheximide Counterscreen for Small Molecule Inhibitors of Shiga Toxin. cell reporter, cycloheximide protein synthesis inhibition counterscreen. max response, %. 300,000 compounds, 12% hits. AID 2314, 2010; in the data active = max response mostly above about 13%, no sharp cut-off; inactive = mostly below about 14%; also: read at 38.3 µM for the half of the compounds with a filed dose
# Hits are given with their value; . = inactive; ? = inconclusive; / = not tested or not shown; [ ] = remark or other dose. Shown are actives, neighbours in structure and some others; about 21% of the full set was active somewhere. Unless noted, calls follow the shape of the full dose curve.
SMILES,NS1 function inh,SARS PLpro yeast,Shiga inhibitor,Pf growth 48h,Pf growth 96h,CHX counter
CCC(C)NC(=O)c1ccc2c(c1)S(=O)(=O)c1ccccc1C2=O (stereo not given),.,.,14,.,.,32
CC1CCN(C(=O)c2cc(Cl)ccc2NC(=O)c2ccco2)CC1,.,.,.,.,2.33µM,.
CCOc1ccccc1C(=O)N[C@H](C(=O)Nc1nc2c(s1)CCCC2)C(C)C,.,.,38.1,?,?,20.9
CCCCCCCOc1ccc(C2CC(=O)N(C)C2=O)cc1 (stereo not given),.,.,.,.,?,.
CC(=O)c1c(N2CCN(C)CC2)[nH]c(-c2ccccc2)nc1=S,.,.,.,1.7µM,.,.
Cc1cc(-c2ccc(C)c(S(=O)(=O)Nc3cc(C)on3)c2)on1,.,.,.,.,?,.
Cc1ccc(CC(=O)NCC2CCCCC2)cc1,.,.,71,.,.,26
Cc1cc(C)c(C#N)c(Oc2ccc(O)cc2)n1,.,.,.,.,5.2µM,.
COc1cc(/C=N/NC(=O)c2ccccc2O)ccc1OC(=O)CC1SC(=O)NC1=O (stereo not given),.,.,58.2,.,.,29.7
COc1cccc(CC2(CO)CCCN(Cc3cn[nH]c3C3CCCCC3)C2)c1 (stereo not given),.,.,.,?,?,.
COc1ccc(-c2cccc(C(=O)NCC(=O)O)c2)cc1,.,.,35,/,.,23
O=C(COc1ccc(Cl)cc1)NCCNC(=O)c1ccccn1,.,.,.,.,.,.
COC(=O)c1cccc(NC(=O)CCc2c(C)noc2C)c1,/,.[6.58 µM],/,.,.,/
CCOC(=O)c1ccc(NC(=O)C2CCCO2)cc1 (stereo not given),.,.,55,.,.,32
CC12CCC(=O)N1C(C(=O)Nc1ccc(F)cc1)CS2 (stereo not given),.,.,.,.,.,.
S=C(Nc1ccccc1)N1N=CCC1c1ccccc1 (stereo not given),.,.,78,.,/,26
C=CCOc1ccc(Br)cc1CNCC,/,.,.,.,.,.
CN(Cc1c(F)cccc1Cl)C(=O)c1cc2ccccc2o1,/,.,.,.,.,37
CCN1CCN(c2cc(C)c3cc(NC(=O)c4ccccc4F)ccc3n2)CC1,.,.,.,/,4.7µM,.
CN1CCN(c2ccc(C=O)cc2)CC1,.,.,.,.,/,.
O=C(NC(=S)Nc1ccc(N2CCCCC2)cc1)c1ccc2c(c1)OCCO2,.,.,98,.,.,58
Oc1ccccc1-c1cc(-c2ccccc2)n[nH]1,/,.,/,/,/,/
Cc1ccc(C)c(-c2csc(-c3cccnc3)n2)c1,.,.,/,?,?,21.2
Cc1ccc(N2CC(C(=O)Nc3ccc4c(c3)OCCO4)CC2=O)cc1 (stereo not given),.,.,43.8,.,?,19.9
CCCCCCCOC(=O)C1=C(C)Nc2ncnn2C1c1cccs1 (stereo not given),.,.,.,10µM,.,.
SMILES,NS1 function inh,SARS PLpro yeast,Shiga inhibitor,Pf growth 48h,Pf growth 96h,CHX counter
Cc1cc(NC(=O)CSc2nccn2C)n(-c2ccccc2)n1,.,.,.,.,.,.
CC(C)C[C@H](NC(=O)[C@H](CCCCN)NC(=O)CNC(=O)[C@H](CC(C)C)NC(=O)[C@@H](NC(=O)[C@@H]1CSSC[C@H](N)C(=O)N[C@@H](CO)C(=O)N[C@@H](CC(N)=O)C(=O)N[C@@H](CC(C)C)C(=O)N[C@@H](CO)C(=O)N[C@@H]([C@@H](C)O)C(=O)N1)C(C)C)C(=O)N[C@@H](CO)C(=O)N[C@@H](CCC(N)=O)C(=O)N[C@@H](CCC(=O)O)C(=O)N[C@@H](CC(C)C)C(=O)N[C@@H](Cc1cnc[nH]1)C(=O)N[C@@H](CCCCN)C(=O)N[C@@H](CC(C)C)C(=O)N[C@@H](CCC(N)=O)C(=O)N[C@H](C(=O)N[C@@H](Cc1ccc(O)cc1)C(=O)N1CCC[C@H]1C(=O)N[C@@H](CCCNC(=N)N)C(=O)N[C@H](C(=O)N[C@@H](CC(N)=O)C(=O)N[C@H](C(=O)NCC(=O)N[C@@H](CO)C(=O)NCC(=O)N[C@H](C(=O)N1CCC[C@H]1C(N)=O)[C@@H](C)O)[C@@H](C)O)[C@@H](C)O)[C@@H](C)O,/,/,.,/,/,.
CCCCCn1c(=O)[nH]c2cc(C(=O)NCCCN3CCCCC3)ccc2c1=O,.,.,.,9.28µM,/,.
O=c1cc[nH]c2c1ccc1cccnc12,/,.,/,.,.,/
CN(Cc1ccccc1N1CCCC1)C(=O)c1cc2cc(Cl)ccc2o1,/,.,/,?,?,/
O=C(NCCc1cccs1)C1CC(c2ccccc2F)=NO1 (stereo not given),.,.,.,.,.,.
Cc1cccc(NC(=O)CSc2nc3nc(C)cc(C)n3n2)c1,.,.,.,.,?,.
CCN(c1ccccc1)S(=O)(=O)c1ccc(OC)c(NC(=O)CNCCc2ccccc2)c1,.,.,.,12µM,?,25
O=C(CNc1cccc(F)c1)Nc1cccc(S(=O)(=O)N2CCCCC2)c1,/,.,/,.,.,/
c1ccc(-c2nnc(C(c3ccccc3)c3ccccc3)o2)cc1,.,.,.,?,7.4µM,.
CNS(=O)(=O)c1cccc(C(=O)OCC(=O)NCc2ccccc2)c1,.,.,.,/,.,.
O=C(C1CCC(CNS(=O)(=O)c2cccs2)CC1)N1CCN(c2ccc(Cl)cc2)CC1 (stereo not given),.,.,.,.,.,.
COc1ccccc1C1CCN(C(=O)c2ccc(Cl)cc2)CC1,.,.,.,?,.,.
O=C(COc1ccc2ccccc2c1)N/N=C/C1CC=CCC1 (stereo not given),.,.,.,.,?,.
CCn1cc(C2=NOC(C(=O)Nc3cc(C)nn3-c3ccccc3)C2)c(C)n1 (stereo not given),.,.,.,.,.,.
COc1cccc(C(=O)CC(C(=O)O)c2ccc(F)cc2)c1 (stereo not given),/,.,.,.,.,.
COc1cc([N+](=O)[O-])ccc1NC(=O)NCc1ccccn1,.,.,.,.,.,12
NC(=O)c1ccc(NC(=O)COC(=O)c2cccc(Oc3ccccc3)c2)cc1,.,.,.,.,.,.
CC(=O)c1sc(NC(=O)COc2ccc(C)c(C)c2)nc1C,.,.,.,.,.,.
CCOP(=O)(c1ccccc1)c1nc(-c2ccccc2Cl)oc1N1CCCCC1 (stereo not given),.,.,.,6.57µM,?,.
COc1cc(-c2nc(C(=O)NC3CCN(Cc4ccccc4)CC3)cc3c2[nH]c2ccccc23)cc(OC)c1OC,.,.,.,?,2.1µM,.
CN=C(C)/C(C(=O)OC)=C(/O)c1c(F)cccc1F,.,.,.,.,.,.
Cc1ccc(NC(=O)C(=O)Nc2ccccn2)cc1,.,.,69,.,.,38
C=CCn1c(SCC(=O)Nc2ccc(F)cc2)nc2ccccc2c1=O,.,.,.,?,5.2µM,.
CN1CCN(NC(=O)c2ccc(Cl)s2)CC1,/,.,.,.,.,.
COc1ccc(N(C(=O)c2snc(C(N)=O)c2N)C(C(=O)NC2CCCC2)c2ccc(F)cc2)c(OC)c1 (stereo not given),.,.,.,?,.,.
CCC(=O)n1nc(-c2ccc(OC)cc2)nc1SC,.,.,42,.,.,30
Cc1[nH]c2ccccc2c1/C=N/NC(=O)c1cccc(Br)c1,.,.,.,.,.,26
